ssDAF-12 act: S. stercoralis DAF-12 activation, primary screen. HEK293 ssDAF-12/GRIP1 lit1-tk-luc reporter, luminescence; % of 3 µM dafachronic acid response. activation, % at 6.8 µM. 370,000 tested, 1% active. AID 652126;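 active = activation above the mean over all tested compounds plus 3 SD, cut at about 0.9% in these data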;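 also: 0% = DMSO-only wells and 100% = 3 µM delta7-dafachronic acid wells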
hgDAF-12 ag: agonists of H. glycines DAF-12 nuclear receptor; HEK293 GAL4-hgDAF12 UAS-luciferase reporter, agonist luminescence; normalized to butyrate control; activation, % at 6.8 µM; 370,000 tested, 1.8% active; AID 687014;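 active = activation above a cutoff set at the mean of all screened compounds plus 3 SD, cut at about 10% in these data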;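 also: 0% = DMSO wells and 100% = sodium butyrate wells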
Wee1 degr inh: human Wee1 degradation inhibition, primary screen; reporter increase, % at 5 µM; P30291; 220,000 tested, 1.2% active; HeLa Luc-Wee1K328M stability, luciferase luminescence; 100% = proteasome inhibitor MG132 effect; AID 1321;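 active = activation above the mean of all tested compounds plus 3 SD, set per screening run, cut at about 8.8% in these data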;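 also: cells exposed to compound for 20 h before luminescence read; 0% = DMSO alone and 100% = MG132 at 30 µM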
Target sequence (P30291 whole entry K328M): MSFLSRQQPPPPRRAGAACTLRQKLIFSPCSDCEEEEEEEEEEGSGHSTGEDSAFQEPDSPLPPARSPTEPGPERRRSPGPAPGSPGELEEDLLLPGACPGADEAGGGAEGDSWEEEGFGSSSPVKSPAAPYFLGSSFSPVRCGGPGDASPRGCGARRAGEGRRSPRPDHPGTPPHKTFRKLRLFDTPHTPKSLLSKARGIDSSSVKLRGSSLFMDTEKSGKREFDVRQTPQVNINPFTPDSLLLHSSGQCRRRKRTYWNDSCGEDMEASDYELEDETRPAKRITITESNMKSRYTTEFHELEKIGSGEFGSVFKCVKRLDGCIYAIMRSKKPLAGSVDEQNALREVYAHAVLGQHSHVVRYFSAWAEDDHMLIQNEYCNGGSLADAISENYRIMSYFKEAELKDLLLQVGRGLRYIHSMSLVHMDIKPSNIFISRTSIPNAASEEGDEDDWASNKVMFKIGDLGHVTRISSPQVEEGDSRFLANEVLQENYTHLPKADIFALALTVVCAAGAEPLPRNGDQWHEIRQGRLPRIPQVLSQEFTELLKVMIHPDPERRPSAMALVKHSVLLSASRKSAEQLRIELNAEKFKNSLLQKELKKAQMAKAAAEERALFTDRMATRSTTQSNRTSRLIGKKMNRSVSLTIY
DAX1 inh-1: inhibitors of human orphan nuclear receptor DAX1 (NR0B1) | P51843 | HEK293 Gal4-DAX1 luciferase reporter, luminescence | inhibition, % at 6.75 µM | 340,000 tested, 0.99% active | AID 504766;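 active = inhibition above the mean over all tested compounds plus 3 SD, cut at about 4.2% in these data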;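 also: 0% = DAX1-transfected cells with DMSO and 100% = empty-vector control cells with DMSO; inhibition shows as a rise in luminescence from relieved DAX1 repression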
DAX1 inh-2: DAX1 (NR0B1) inhibition, primary screen; inhibition, % at 6.8 µM; 370,000 tested, 1.1% active; HEK293T StAR-luciferase reporter, SF-1/DAX-1 repression relief; AID 652010;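 active = inhibition above the mean over all tested compounds plus 3 SD, cut at about 3.6% in these data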;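 also: 0% = DAX-1 cells with DMSO and 100% = cells lacking DAX-1 with DMSO; higher inhibition means more luminescence from relief of DAX-1 repression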
hcDAF-12 act: activates DAF-12 receptor from parasite H. contortus; HEK293 hcDAF-12 lit1-tk-luc reporter, luminescence; 0% DMSO, 100% Δ7-dafachronic acid; activation, % at 6.8 µM; 370,000 tested, 1.4% active; AID 652067;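 active = activation above the mean of all tested compounds plus 3 SD, cut at about 5.5% in these data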;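 also: 100% = response to 3 µM Δ7-dafachronic acid high control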
DAX1 conf: NR0B1 (human) inhibition, confirmation; shares compounds with DAX1 inh-2; HEK293T StAR-promoter luciferase reporter, SF-1/DAX-1 repression; inhibition, % at 6.8 µM; 2,400 tested, 87% active; AID 652134;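 active = inhibition above the average of every tested compound plus 3 SD, cut at about 3.8% in these data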;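 also: 0% = DAX-1 cells with DMSO and 100% = no DAX-1 control cells with DMSO; active compounds raise luminescence by relieving repression of the StAR reporter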
SF1 mutant ctr: counter-screen for DAX1 inhibitors: nonselective inhibitors with SF-1 AF2 mutant; shares compounds with DAX1 inh-2; HEK293 StAR-luciferase, luminescence; inhibition, % at 6.8 µM; 2,400 tested, 78% active; AID 652136;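 active = inhibition above the mean of all tested compounds plus 3 SD, cut at about 3% in these data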;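 also: 0% = DAX-1 transfected cells with DMSO and 100% = cells without DAX-1 with DMSO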
Numbers without * were called inactive; / = no result given. Hits are enriched below; roughly 4.6% of the tested compounds scored in any of these assays.

SMILES	ssDAF-12 act	hgDAF-12 ag	Wee1 degr inh	DAX1 inh-1	DAX1 inh-2	hcDAF-12 act	DAX1 conf	SF1 mutant ctr
O=C(Nc1ccc2oc(-c3ccccc3Cl)nc2c1)c1ncn[nH]1	0	10	3	3	6.7*	5.8*	14*	7.9*
Cc1cc(C)c2nc(N3CCN(C(=O)c4ccco4)CC3)sc2c1	-1	5	/	2	5.0*	-1	4.4*	2
CCN(CC)CC(C)(C)COC(=O)c1oc2ccccc2c1C	-2	1	4	1	0	0	/	/
O=c1oc(Nc2ccccc2Cl)nc2ccccc12	0	11*	0	2	4.8*	2	10*	3.8*
Cc1cc(SCC(=O)N2c3ccccc3NC(=O)CC2C)nc2ccccc12 (configuration not stated)	0	-1	/	0	0	1	/	/
CCCC(=O)Nc1ccc(NC(=O)c2ccccc2)nc1	0	5	10*	1	4.7*	3	13*	6.6*
Cc1cc(F)ccc1-c1cc(C(=O)Nc2ccc(F)cc2)[nH]n1	0	12*	/	/	9.6*	2	11*	5.6*
CCCCCNC(=O)CCn1c(=O)oc2ccccc21	-1	-1	-2	0	0	-2	/	/
O=c1oc(Nc2cccc(Cl)c2)nc2ccccc12	0	9	-1	2	5.4*	5	10*	4.8*
Cc1coc(C)c1C(=O)Nc1ccc2ccccc2c1	0.9*	8	/	1	7.4*	3	6.0*	3.8*
CC(=O)Nc1cc(-c2cccc(C(=O)NCCO)c2)cn2c(-c3cccc(C(F)(F)F)c3)cnc12	-2	-3	/	/	-1	-1	/	/
COc1cc(Cl)ccc1OCc1cc(C(=O)N2C[C@H]3CC[C@H]2C3)no1	0	8	/	3	5.5*	2	4.7*	4.0*
COc1ccc2c(c1)Cc1c-2cc(Br)c(N)c1Br	0	7	/	0	0	5	/	/
C#CCNC(=O)C[C@H]1C[C@@]2(C(=O)OC)C(=C[C@H](C3CCCC3)O[C@@H]2C)N(CCC2=CCCCC2)C1=O	-1	1	/	/	1	-2	/	/
CCOCC(=O)Nc1c(C(=O)Nc2ccc3c(c2)OCCO3)oc2ccccc12	0	10	1	0	7.0*	1	6.3*	3.1*
O=C(NCCc1cccc(Cl)c1)c1ccc2c(c1)OCO2	1	10	/	-1	11*	5.6*	13*	6.8*
COc1cccc(OCC(O)CN2CCC(C)CC2)c1 (configuration not stated)	-1	-1	-1	1	-1	-1	/	/
O=C(OCC(=O)N1CCN(c2ccccc2)CC1)c1ccccc1OC(F)F	-1	0	/	0	5.0*	-1	-2	-1
Cc1cccc(S(=O)(=O)N2CCC[C@H]2C(=O)N2CCC[C@@H]2C(=O)NCc2ccccc2)c1	-1	-2	/	/	-1	0	/	/
CC(C)(C)NC(=O)C[C@H]1C[C@H](C(=O)N2CCCCC2)[C@@]2(CCc3ccccc3)c3[nH]c4cc(-c5ccco5)ccc4c3CCN2C1=O	-1	-3	/	0	6.1*	-2	0	-1
N#C/C(=N\Nc1ccc(S(=O)(=O)N2CCCCC2)cc1)C(N)=S	-1	0	-1	-1	0	-1	/	/
CC(=O)NC(Cc1ccccc1)P(=O)(O)O (configuration not stated)	-1	2	/	/	0	0	/	/
N#Cc1cc2c(nc1SCC(N)=O)CCCCC2	0	5	2	1	4.8*	3	7.3*	4.5*
O=C1CCCc2nc(N3CCN(C(=O)c4ccco4)CC3)ncc21	1	5	/	2	5.7*	2	5.9*	3.4*
C[C@H]1CN([C@@H](C)CO)C(=O)CCCn2cc(nn2)CO[C@@H]1CN(C)C(=O)Nc1ccc(N2CCCCC2)cc1	-1	0	/	-1	0	-2	/	/
SMILES	ssDAF-12 act	hgDAF-12 ag	Wee1 degr inh	DAX1 inh-1	DAX1 inh-2	hcDAF-12 act	DAX1 conf	SF1 mutant ctr
O=C(CCNC(=O)N1CC(=O)Nc2ccccc21)Nc1cccc(Cl)c1	0	7	/	2	2	4	/	/
COc1cc(NC(=S)NC(=O)C(C)C)ccc1NC(=O)c1cc2ccccc2o1	-2	-2	-3	1	0	0	/	/
CCOC(=O)C1=C[C@@H](C(C)(C)C)N(S(=O)(=O)c2ccc(C)cc2)[C@H]1c1ccc(OC)cc1	-2	1	/	/	-2	-2	/	/
CC(=O)N1CCN(C2=NC(=O)C(=C3CCCCC3)S2)CC1	-1	3	8	0	0	-1	/	/
CCCN1CCN(CCCNC(=O)c2ccc3nc(N4CCC(C)CC4)sc3c2)CC1	0	10	/	-2	6.0*	5	9.2*	4.8*
CCn1ccc(C(=O)Nc2ncc(C)s2)n1	0	8	/	1	8.9*	3	9.4*	4.4*
Cc1ccc(S(=O)(=O)N(C)C)cc1NC(=O)COC(=O)/C=C/c1ccc2ccccc2n1	0	3	/	0	5.0*	1	1	0
ClCCn1cnc2c(SCc3ccccc3)ncnc21	-1	-2	/	-4	7.5*	1	-1	-6
CC(=O)c1cccc(OCc2cc(C(=O)N(C)CCc3ccccn3)no2)c1	-1	0	/	0	0	-1	/	/
Cc1ccc(Cc2c(-c3ccc(Cl)cc3)nc3cc(C)ccn23)cc1	0	7	/	3	7.2*	4	3	0
COc1ccc(/C=C/C(=O)c2cc(Cl)ccc2O)c(OC)c1	-1	6	-1	1	0	1	/	/
CCOC(=O)c1c(C)[nH]c(/C(C)=N/NC(=O)c2cccnc2)c1C	0	1	/	3	1	2	/	/
CCCCn1c(N)c(N(C)C(=O)c2ccc(Br)o2)c(=O)[nH]c1=O	-1	1	/	0	4.6*	1	0	2
Cn1cccc1C(=O)OCC(=O)Nc1ccc2c(c1)OCCO2	0	11*	/	0	7.1*	4	12*	7.0*
CCN(CC)c1ncnc2c1ncn2[C@H]1CN(C2CCCC2)C[C@@H](CO)O1	-1	-2	/	/	0	0	/	/

Screening data from PubChem.
